Bioassay records: PubChem BioAssay, National Center for Advancing Translational Sciences (NCATS)
A selection: hits, their analogues and other compounds. The true share with any hit is near 7.9%.
MCF10A rerep – DNA re-replication induction in MCF 10a cells; Potency, µM (doses to about 46.1 µM), hits mostly activators; hit rate 2.9% among 350,000; MCF 10A DNA re-replication, Hoechst nuclear intensity, 48 h; note: nearly all actives have a fitted effect of over 50% in size
SW480 rerep – DNA re-replication induction in SW480 cells; SW480 DNA re-replication, Hoechst DNA content imaging, 48 h; AID 624297; hit rate 1.8% among 340,000; Potency, µM (highest dose often 46.1 µM), most hits filed as activators; note: nearly all actives have a fitted effect of over 55% in size
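Readout is total intensity of Hoechst-stained nuclei, excited at 405 nm and collected at 500-530 nm. Compound treatment lasted 48 hr at 37 C in 5% CO2 before staining.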
HT1080-NT tox – kills 2HG-producing HT-1080-NT fibrosarcoma cells; AID 686970; HT-1080-NT fibrosarcoma viability, CellTiter-Glo ATP luminescence, 48 h; Potency, µM (top dose mostly 46.1 µM), most hits filed as cytotoxic; hit rate 1.6% among 360,000;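 note: NT is the 2HG producing partner of a matched IDH1 knockdown line; nearly all actives have a fitted effect of over 55% in size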
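Fibrosarcoma NT cells, 750 per well in 5% FBS RPMI, were exposed to compound for 48 hours. Viability: CellTiter-Glo luminescence.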
KB-3-1 cytotox – KB-3-1 parental cell cytotoxicity; hit rate 1.4% among 400,000; KB-3-1 viability, CellTiter-Glo ATP luminescence, 72 h; Potency, µM (doses to about 46.1 µM), hits mostly cytotoxic; note: nearly all actives have a fitted effect of over 60% in size
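Parental KB-3-1 viability, qHTS format: 72 h compound exposure, 37 °C; CellTiter-Glo; media-only wells and DMSO plates as controls; concentration-effect fits on corrected data.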
HT1080 IDH1KD tx – kills HT-1080 cells with IDH1 knockdown; HT-1080 IDH1 knockdown viability, ATP luminescence, 48 h; Potency, µM (highest dose often 46.1 µM), actives largely listed as cytotoxic; hit rate 2% among 360,000; AID 686971
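HT-1080-IDH1KD cells (IDH1 knocked down), 750/well in RPMI with 5% FBS, treated with compound 48 h at 37 degrees C. Viability by CellTiter-Glo luminescence, normalised to DMSO and no-cell wells; concentration-response curves classed.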
KB-V1 cytotox – kills drug-selected multidrug resistant KB-V1 cells. KB-V1 MDR cells viability, CellTiter-Glo, 72 h. Potency, µM (highest dose often 46.1 µM), usual class: cytotoxic. hit rate 3.4% among 400,000. AID 1347076; note: nearly all actives have a fitted effect of over 60% in size
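Readout: CellTiter-Glo luminescence, 10 min after addition. Cells: KB-V1 MDR subline, 72 h at 37 degrees C with compound. Analysis: corrected, normalized data fitted to concentration-effect curves.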
Large screens that a line does not name were inactive; ! = not confirmed by another sample. Calls come from the whole dose curve; as a rule, active = well fitted curve in the direction sought with a large enough effect; inconclusive = small, poorly fitted or top-dose-only effect, or another doubt; inactive = no such curve, though single readings can be large; an effect the other way counts as inactive or inconclusive.

Cc1cc(C)c(C)c(S(=O)(=O)N2CCC(C(=O)NCC(c3ccccc3)N(C)C)CC2)c1C (stereo not given)	MCF10A rerep inconclusive, HT1080-NT tox inconclusive, HT1080 IDH1KD tx 18.4µM
OC(c1ccccc1)(c1nc(-c2ccc(Cl)cc2)cs1)C(F)(F)F (stereo not given)	HT1080-NT tox 16µM, HT1080 IDH1KD tx inconclusive (no result: MCF10A rerep, SW480 rerep)
COc1ccc(NS(=O)(=O)c2ccc(C)c(C(=O)OC(C)C(=O)N3CCOCC3)c2)cc1 (stereo not given)	none
CC(C)Oc1cc(F)ccc1-c1cc(C(=O)Nc2cccc(C(F)(F)F)c2)[nH]n1	HT1080-NT tox 16µM, KB-3-1 cytotox inconclusive, HT1080 IDH1KD tx inconclusive, KB-V1 cytotox inconclusive (no result: MCF10A rerep, SW480 rerep)
CN(C)c1ccc(NC(=O)Nc2ccc3c(c2)nnn3C)cc1	none
COc1ccc(NC(=O)C2CCCN(c3nc(C)cc(C)n3)C2)cc1 (stereo not given)	MCF10A rerep 2.9µM, KB-V1 cytotox inconclusive
CC1(C)CC[C@]2(C(=O)n3ccnc3)CC[C@]3(C)[C@H](C(=O)C=C4[C@@]5(C)C=C(C#N)C(=O)C(C)(C)[C@@H]5CC[C@]43C)[C@@H]2C1	MCF10A rerep 0.52µM, SW480 rerep inconclusive, HT1080-NT tox 4.1µM, KB-3-1 cytotox inconclusive, HT1080 IDH1KD tx 3.7µM, KB-V1 cytotox inconclusive
CC(NC(=O)CN(c1cccc(C(F)(F)F)c1)S(C)(=O)=O)c1ccccc1 (stereo not given)	none
COC(=O)CCCC(=O)N1CCC(CCC(=O)NC2CC2)CC1	none
CCOc1ccccc1C=C1SC(=S)NC1=O	MCF10A rerep 18µM
CCc1ccc(OCC(=O)Nc2cc(S(=O)(=O)CC)ccc2O)cc1	KB-V1 cytotox 16µM
Cn1c(=O)c2c(n3c4ccccc4nc13)NC(=O)CC2c1ccccc1F (stereo not given)	none (no result: MCF10A rerep, SW480 rerep, HT1080-NT tox, HT1080 IDH1KD tx)
CCOC(=O)C1(Cc2ccccc2C(F)(F)F)CCN(Cc2ccc(COC)o2)CC1	MCF10A rerep inconclusive, HT1080-NT tox inconclusive, KB-3-1 cytotox 18µM, HT1080 IDH1KD tx inconclusive, KB-V1 cytotox inconclusive
CC1=C(C(=O)N(C(C)C)C(C)C)CC(CC(=O)NCCN2CCOCC2)C(=O)N1Cc1ccc(F)cc1 (stereo not given)	none (no result: MCF10A rerep, SW480 rerep)
O=C(CSc1nnc(Cn2nnc(-c3ccccc3)n2)n1-c1ccccc1)Nc1ccccc1	KB-V1 cytotox 15µM
Cc1ccc([C@H]2C[C@H](O)[C@@H](n3cc(C4CC4)nn3)CN2CC2CCCCC2)cc1	none (no result: MCF10A rerep, SW480 rerep)
O=C1Nc2ccccc2C1C(C[N+](=O)[O-])c1ccccc1 (stereo not given)	none
COc1ccc(C/C(N)=N/OC(=O)c2cccc([N+](=O)[O-])c2)cc1	MCF10A rerep inconclusive
CCOC(=O)[C@]12CCCC=C1N(Cc1ccccc1)C(=O)[C@H](CC(=O)NCC13CC4CC(CC(C4)C1)C3)C2	HT1080-NT tox inconclusive, KB-3-1 cytotox 18µM, HT1080 IDH1KD tx inconclusive, KB-V1 cytotox 21µM (no result: MCF10A rerep, SW480 rerep)
COc1ccc(/C=N/NC(=O)c2cc(-c3ccc4c(c3)OCO4)n[nH]2)cc1OC	none
COc1cccc(S(=O)(=O)NCC(=O)Nc2ccc(C(C)(C)C)cc2)c1	KB-V1 cytotox 16µM
COc1ccc(Cl)cc1NC(=O)CSc1ccc2nnc(CCNS(=O)(=O)c3ccccc3)n2n1	none (no result: MCF10A rerep, SW480 rerep, HT1080-NT tox, HT1080 IDH1KD tx)
O=C(C1CC(=O)N(C2CCCC2)C1)N1CCN(c2ccccc2F)CC1 (stereo not given)	none
CN=C1S/C(=C\c2ccc(N3CCOCC3)cc2C)C(=O)N1C	none
CN(C)c1ccc(CC(=O)N2CCCC(c3cc(C(=O)Nc4ccc(F)c(Cl)c4)no3)C2)cc1 (stereo not given)	KB-3-1 cytotox inconclusive, HT1080 IDH1KD tx inconclusive, KB-V1 cytotox 20.6µM (no result: MCF10A rerep, SW480 rerep)
COc1ccccc1N1CCN(S(=O)(=O)c2ccc3nc(-c4ccccc4)[nH]c3c2)CC1	MCF10A rerep 26µM!, KB-V1 cytotox inconclusive
O=C(CN1C(=O)/C(=C/c2ccccc2)SC1=S)N1CCN(CCc2ccccn2)CC1	MCF10A rerep 5.8µM, SW480 rerep inconclusive
O=C(Nc1ccc(Cc2ccncc2)cc1)c1cccc([N+](=O)[O-])c1	KB-V1 cytotox inconclusive
